Laboratory results from PubChem BioAssay (NCATS).
Results filed as inconclusive are left out. Activity calls are given as the source filed them. The call rests on the fitted dose curve; in most records, active means well fitted curve in the direction sought with a large enough effect; inconclusive means small, poorly fitted or top-dose-only effect, or another doubt; inactive means no such curve, though single readings can be large; an effect the other way counts as inactive or inconclusive.

What was measured:
[1] = Viability counterscreen for antagonist of constitutive androstane receptor (CAR) against the NCATS DSHEA and TCM libraries (AID 1794837);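 further: compound exposure lasted 24 h before viability reading; 0% is about no effect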
Summary of the method: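 HepG2-CYP2B6-hCAR cells (2,500/well) were allowed to attach for 5 h, then exposed to compounds with 48 uM CITCO for 24 h at 37C. Viability was read by CellTiter-Fluor fluorescence after 1 h.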

[2] = Viability counterscreen for agonist of constitutive androstane receptor (CAR) against the NCATS DSHEA and TCM libraries (AID 1794838); further: 0% is about no effect
Summary of the method: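 HepG2-CYP2B6-hCAR cells (2,500/well) attached 5 h, then got compounds plus 0.75 uM PK11195 final. After 24 h at 37C, viability read by CellTiter-Fluor fluorescence (Ex/Em 405/540 nm).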

[3] = target: Nuclear receptor subfamily 1 group I member 3 (Homo sapiens) (UniProt Q14994); test: Primary qHTS for agonist of constitutive androstane receptor (CAR) against the NCATS DSHEA and TCM libraries (AID 1794839); further: potency means the concentration at half of the fitted maximal effect
Sequence of Nuclear receptor subfamily 1 group I member 3 (Homo sapiens) (Q14994 whole entry, looked up): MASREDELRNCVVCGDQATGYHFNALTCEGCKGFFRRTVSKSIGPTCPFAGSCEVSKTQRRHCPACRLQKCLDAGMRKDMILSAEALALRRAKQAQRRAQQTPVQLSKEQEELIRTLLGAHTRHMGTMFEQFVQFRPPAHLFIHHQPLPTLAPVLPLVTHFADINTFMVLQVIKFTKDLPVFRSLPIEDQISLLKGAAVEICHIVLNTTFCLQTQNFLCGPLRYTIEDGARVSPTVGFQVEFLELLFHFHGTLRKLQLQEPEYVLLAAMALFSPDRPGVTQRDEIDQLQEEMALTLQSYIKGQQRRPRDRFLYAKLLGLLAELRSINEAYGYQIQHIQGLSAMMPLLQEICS
Summary of the method: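 HepG2-CYP2B6-hCAR cells (2,500/well) were attached for 5 h, then treated for 24 h at 37 °C with compounds plus 0.75 µM PK11195. Luciferase luminescence (ONE-Glo) was read, with CellTiter-Fluor viability (Ex/Em 405/540 nm).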

[4] = HepG2 viability counterscreen (readout 2: ATP content) against the NCATS DSHEA and TCM libraries (AID 1794840);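 further: HepG2 cells exposed to substances for about 24 h; 0% is about no effect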
Summary of the method: (§1)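 HepG2 cells (1,000 cells/well) attached ~4 h, then treated ~24 h at 37C with substances. Protease activity read by GF-AFC (25 uM final, 30 min, Ex/Em 380/510 nm); ATP content then by CellTiter-Glo luminescence.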

[5] = HepG2 viability counterscreen (readout 1: protease activity) against the NCATS DSHEA and TCM libraries (AID 1794841);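 further: cells exposed to compounds for about 24 h before the protease read; 0% is about no effect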
Summary of the method: as §1

[6] = target: Cytochrome P450 3A4 (Homo sapiens) (UniProt P08684); test: qHTS for inhibitors of CYP3A4 against the NCATS DSHEA and TCM libraries (AID 1919971); further: potency means the concentration at half of the fitted maximal effect
Sequence of Cytochrome P450 3A4 (Homo sapiens) (P08684 whole entry, looked up, canonical isoform): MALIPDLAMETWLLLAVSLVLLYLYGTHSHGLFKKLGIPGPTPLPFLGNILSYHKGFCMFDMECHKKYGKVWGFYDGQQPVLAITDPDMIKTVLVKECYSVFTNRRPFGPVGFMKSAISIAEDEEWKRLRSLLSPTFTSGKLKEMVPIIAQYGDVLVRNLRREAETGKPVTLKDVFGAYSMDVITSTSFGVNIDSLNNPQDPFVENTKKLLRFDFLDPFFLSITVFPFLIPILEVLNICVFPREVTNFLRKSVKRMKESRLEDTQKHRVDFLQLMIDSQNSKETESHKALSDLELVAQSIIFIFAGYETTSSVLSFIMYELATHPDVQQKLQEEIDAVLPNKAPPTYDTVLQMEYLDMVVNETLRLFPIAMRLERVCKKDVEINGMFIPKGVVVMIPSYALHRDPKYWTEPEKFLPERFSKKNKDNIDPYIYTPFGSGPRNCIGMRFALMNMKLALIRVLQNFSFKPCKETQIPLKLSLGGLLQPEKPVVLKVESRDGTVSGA
Summary of the method: (§2)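 Isoform-specific enzyme and substrate levels; enzyme-free wells as background. Reaction: 1x NADPH regenerating system, 30-45 min, room temperature, shielded from light; luminescent detection reagent added, 30 min.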

[7] = target: Cytochrome P450 2C9 (Homo sapiens) (UniProt P11712); test: qHTS for inhibitors of CYP2C9 against the NCATS DSHEA and TCM libraries (AID 1919973); further: potency means the concentration at half of the fitted maximal effect
Sequence of Cytochrome P450 2C9 (Homo sapiens) (P11712 whole entry, looked up): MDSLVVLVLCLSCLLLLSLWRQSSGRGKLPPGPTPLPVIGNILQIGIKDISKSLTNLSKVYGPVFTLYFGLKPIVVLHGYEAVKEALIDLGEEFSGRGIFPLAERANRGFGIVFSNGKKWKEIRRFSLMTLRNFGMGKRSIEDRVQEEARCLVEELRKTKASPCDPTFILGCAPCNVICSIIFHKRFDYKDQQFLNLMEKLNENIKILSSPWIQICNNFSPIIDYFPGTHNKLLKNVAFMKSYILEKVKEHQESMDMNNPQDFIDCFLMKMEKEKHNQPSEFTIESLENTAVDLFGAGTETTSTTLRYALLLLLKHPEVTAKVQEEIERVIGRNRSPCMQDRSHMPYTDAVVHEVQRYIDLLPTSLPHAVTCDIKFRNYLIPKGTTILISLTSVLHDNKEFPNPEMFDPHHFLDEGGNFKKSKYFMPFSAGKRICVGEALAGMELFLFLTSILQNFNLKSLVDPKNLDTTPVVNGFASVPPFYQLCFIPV
Summary of the method: as §2

[8] = target: Cytochrome P450 2C19 (Homo sapiens) (UniProt P33261); test: qHTS for inhibitors of CYP2C19 against the NCATS DSHEA and TCM libraries (AID 1919974);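 further: luminescence from luciferin released by CYP2C19 oxidation of a pro-luciferin substrate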; further: potency means the concentration at half of the fitted maximal effect
Sequence of Cytochrome P450 2C19 (Homo sapiens) (P33261 whole entry, looked up): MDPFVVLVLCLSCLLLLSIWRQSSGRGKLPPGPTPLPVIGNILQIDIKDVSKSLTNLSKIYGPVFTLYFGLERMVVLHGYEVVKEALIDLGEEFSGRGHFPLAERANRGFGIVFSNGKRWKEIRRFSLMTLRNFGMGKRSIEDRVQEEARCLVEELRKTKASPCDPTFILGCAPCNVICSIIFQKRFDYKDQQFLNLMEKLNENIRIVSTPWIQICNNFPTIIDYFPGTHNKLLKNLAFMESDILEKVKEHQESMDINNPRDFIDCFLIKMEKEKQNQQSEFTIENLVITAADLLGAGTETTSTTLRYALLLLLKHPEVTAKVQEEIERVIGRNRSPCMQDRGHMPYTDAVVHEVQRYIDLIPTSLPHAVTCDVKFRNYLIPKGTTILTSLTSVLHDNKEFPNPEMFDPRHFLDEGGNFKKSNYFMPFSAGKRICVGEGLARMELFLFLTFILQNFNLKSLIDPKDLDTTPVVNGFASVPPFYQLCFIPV
Summary of the method: as §2

[9] = KB-3-1 P-gp reporter qHTS against the NCATS DSHEA and TCM libraries (AID 1919975); further: 0% is about no effect
Summary of the method: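 Parental KB-3-1 human cervical adenocarcinoma cells (500 cells/well, DMEM + 10% FBS) were treated with substances for ~72 h at 37C; viability was read by CellTiter-Glo luminescence.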

[10] = target: Cytochrome P450 1A2 (Homo sapiens) (UniProt P05177); test: qHTS for inhibitors of CYPIA2 against the NCATS DSHEA and TCM libraries (AID 1919976); further: potency means the concentration at half of the fitted maximal effect
Sequence of Cytochrome P450 1A2 (Homo sapiens) (P05177 whole entry, looked up): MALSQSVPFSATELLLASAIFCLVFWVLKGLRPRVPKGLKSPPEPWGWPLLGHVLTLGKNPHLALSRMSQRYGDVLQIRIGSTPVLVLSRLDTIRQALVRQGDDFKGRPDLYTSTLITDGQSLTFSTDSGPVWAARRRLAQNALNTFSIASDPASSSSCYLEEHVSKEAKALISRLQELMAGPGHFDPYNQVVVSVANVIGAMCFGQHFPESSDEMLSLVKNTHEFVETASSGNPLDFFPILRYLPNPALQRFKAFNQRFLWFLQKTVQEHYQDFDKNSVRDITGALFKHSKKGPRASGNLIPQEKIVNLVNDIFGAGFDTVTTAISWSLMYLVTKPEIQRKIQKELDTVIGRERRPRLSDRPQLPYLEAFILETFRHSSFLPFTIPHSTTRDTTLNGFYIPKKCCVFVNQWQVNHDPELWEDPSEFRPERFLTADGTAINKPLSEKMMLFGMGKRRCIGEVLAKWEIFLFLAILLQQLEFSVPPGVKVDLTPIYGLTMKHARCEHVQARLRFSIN
Summary of the method: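 Furafylline served as the plate control. Compounds met CYP1A2 and pro-luciferin substrate 15 min before NADPH regeneration solution (1x) was added; after 30-45 min at RT, P450-Glo reagent was added for 30 min and luminescence was measured.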

[11] = qHTS Counterscreen for compound interference against the NCATS DSHEA and TCM libraries (AID 1919978); conditions: firefly luciferase detection reagent interference, luminescence; further: % of control where 0% means no effect
Summary of the method: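 D-luciferin (1 uM final) or 100 mM potassium phosphate buffer alone was preincubated 15 min at RT with compounds (19.5 nM to 39.8 uM final). Luciferin detection reagent was then added and luminescence read after 30 min at RT.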

[12] = Dual reporter qHTS for agonist of Pregnane X Receptor (hPXR) against the NCATS DSHEA and TCM libraries: Fluorescence readout (AID 1920058); further: 0% is about no effect
Summary of the method: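 In this qHTS counter-read, reporter-bearing HepG2 cells in charcoal-stripped serum received substances for approximately 24 h before viability was assessed fluorometrically with CellTiter-Fluor.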

[13] = target: Nuclear receptor subfamily 1 group I member 2 (Homo sapiens) (UniProt O75469); test: Dual reporter qHTS for agonist of Pregnane X Receptor (hPXR) against the NCATS DSHEA and TCM libraries: Luminescence readout (AID 1920059); further: 0% is about no effect
Sequence of Nuclear receptor subfamily 1 group I member 2 (Homo sapiens) (O75469 whole entry, looked up): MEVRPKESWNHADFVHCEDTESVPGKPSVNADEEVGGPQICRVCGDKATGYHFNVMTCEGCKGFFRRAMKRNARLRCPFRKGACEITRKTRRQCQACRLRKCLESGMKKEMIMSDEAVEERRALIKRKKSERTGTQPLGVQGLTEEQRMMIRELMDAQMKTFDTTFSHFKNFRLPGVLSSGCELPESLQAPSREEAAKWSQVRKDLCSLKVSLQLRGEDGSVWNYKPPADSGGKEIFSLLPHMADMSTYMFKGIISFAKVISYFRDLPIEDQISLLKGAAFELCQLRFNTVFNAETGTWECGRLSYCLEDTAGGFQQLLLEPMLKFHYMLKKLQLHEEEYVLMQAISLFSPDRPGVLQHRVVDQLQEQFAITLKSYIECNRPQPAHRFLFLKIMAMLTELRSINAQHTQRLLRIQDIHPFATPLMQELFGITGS
Summary of the method: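 Luminescent PXR reporter read (ONE-Glo) after a CellTiter-Fluor viability read, following 24 h, 37C treatment of HepG2 cells stably carrying hPXR-Luc.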

[14] = target: Nuclear receptor subfamily 1 group I member 2 (Homo sapiens) (UniProt O75469); test: Dual reporter qHTS for antagonist of Pregnane X Receptor (hPXR) against the NCATS DSHEA and TCM libraries: Luminescence Readout (AID 1920060);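 further: HepG2 cells carrying hPXR luciferase reporter stimulated with rifampicin at 2 µM; 0% is about no effect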
Summary of the method: (§3)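 hPXR-Luc HepG2 cells exposed 24 h at 37 C to compounds with 2 uM rifampicin in antagonist mode; luciferase luminescence measured by ONE-Glo, with CellTiter-Fluor viability read beforehand.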

[15] = Dual reporter qHTS for antagonist of Pregnane X Receptor (hPXR) against the NCATS DSHEA and TCM libraries: Fluorescence Readout (AID 1920061); further: 0% is about no effect
Summary of the method: as §3

[16] = target: Cytochrome P450 2D6 (Homo sapiens) (UniProt P10635); test: qHTS for inhibitors of CYP2D6 against the NCATS DSHEA and TCM libraries (AID 1919972); further: on the % scale 0 is the no-effect control and ±100 the full control effect
Sequence of Cytochrome P450 2D6 (Homo sapiens) (P10635 whole entry, looked up): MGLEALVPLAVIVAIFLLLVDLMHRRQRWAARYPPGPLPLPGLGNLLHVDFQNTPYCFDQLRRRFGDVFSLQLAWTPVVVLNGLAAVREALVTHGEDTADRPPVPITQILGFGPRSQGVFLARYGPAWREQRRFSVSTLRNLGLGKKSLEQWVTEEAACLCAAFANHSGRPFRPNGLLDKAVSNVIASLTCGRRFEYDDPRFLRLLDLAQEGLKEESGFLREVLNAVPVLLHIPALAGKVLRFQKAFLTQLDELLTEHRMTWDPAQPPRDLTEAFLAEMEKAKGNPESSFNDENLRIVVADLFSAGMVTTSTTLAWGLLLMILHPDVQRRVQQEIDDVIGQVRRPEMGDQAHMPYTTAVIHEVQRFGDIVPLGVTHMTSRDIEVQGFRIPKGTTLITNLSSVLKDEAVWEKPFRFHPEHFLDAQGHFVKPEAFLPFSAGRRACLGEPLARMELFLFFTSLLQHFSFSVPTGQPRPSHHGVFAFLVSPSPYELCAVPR
Summary of the method: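 qHTS, concentration–response format with most substances from 19.5 nM. CYP2D6 + pro-luciferin substrate, 15 min with compound, then 1x NADPH regen, 30–45 min RT dark. Glo detection 30 min, luminescence. Quinidine control.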

C[C@@H]1OC(O[C@H]2[C@H](O)[C@@H](O)[C@H](OC[C@H]3O[C@@H](OC(=O)[C@]45CCC(C)(C)C[C@@H]4C4=CCC6[C@@]7(C)CC[C@H](OC8OC[C@H](O)[C@H](O)[C@H]8OC8O[C@@H](C)[C@H](O)[C@@H](O)[C@H]8O)[C@@](C)(CO)C7CC[C@@]6(C)[C@]4(C)CC5)[C@H](O)[C@@H](O)[C@@H]3O)O[C@@H]2CO)[C@H](O)[C@H](O)[C@H]1O (some centres not stated)
inactive: outcome [1] | outcome [2] | Potency [3] | outcome [4] | outcome [5] | Potency [6] | Potency [7] | Potency [8] | outcome [9] | Potency [10] | max response [11] -2.4% | outcome [12] | Potency [13] | outcome [14] | outcome [15]

C=C1C[C@@]23CC[C@H]4[C@@](C)(CCC[C@@]4(C)C(=O)O[C@@H]4O[C@H](CO)[C@@H](O)[C@H](O)[C@H]4O[C@@H]4O[C@H](CO)[C@@H](O)[C@H](O)[C@H]4O)[C@@H]2CC[C@]1(O[C@@H]1O[C@H](CO)[C@@H](O)[C@H](O)[C@H]1O[C@@H]1O[C@H](CO)[C@@H](O)[C@H](O)[C@H]1O)C3
inactive: outcome [1] | outcome [2] | Potency [3] | outcome [4] | Potency [6] | Potency [16] | Potency [7] | Potency [8] | outcome [9] | Potency [10] | max response [11] 4.27% | outcome [12] | Potency [13] | outcome [14] | outcome [15]

CC1=CCC(=C(C)C)CC1
inactive: outcome [1] | outcome [2] | Potency [3] | outcome [4] | outcome [5] | Potency [16] | Potency [7] | outcome [9] | Potency [10] | max response [11] 2.83% | outcome [12] | Potency [13] | outcome [15]
active: Potency [6] 39.8 µM

CCCCCCCCCCCCCC(=O)OCC(O)CO (configuration not stated)
inactive: outcome [1] | outcome [2] | Potency [3] | outcome [4] | outcome [5] | Potency [6] | Potency [16] | outcome [9] | max response [11] 2.98% | outcome [12] | Potency [13] | outcome [14] | outcome [15]

CC(=O)OC/C=C/c1ccccc1
inactive: outcome [1] | outcome [2] | Potency [3] | outcome [4] | outcome [5] | Potency [6] | Potency [16] | Potency [7] | outcome [9] | max response [11] 3.54% | outcome [12] | Potency [13] | outcome [15]
active: Potency [10] 28.2 µM

C=C/C(C)=C/C/C=C(\C)CCC=C(C)C
inactive: outcome [1] | outcome [2] | Potency [3] | outcome [4] | outcome [5] | Potency [16] | outcome [9] | Potency [10] | max response [11] 2.78% | outcome [12] | outcome [15]
active: Potency [6] 28.2 µM | Potency [7] 35.5 µM | Potency [8] 31.6 µM

O=c1cc(-c2ccc(O)cc2)oc2cc(O[C@@H]3O[C@H](CO)[C@@H](O)[C@H](O)[C@H]3O[C@@H]3OC[C@](O)(CO)[C@H]3O)cc(O)c12
active: Potency [7] 8.91 µM
inactive: outcome [1] | outcome [2] | Potency [3] | outcome [4] | outcome [5] | Potency [6] | Potency [16] | outcome [9] | Potency [10] | max response [11] 5.67% | outcome [12] | Potency [13] | outcome [14] | outcome [15]

CCCCCCCCCCCCCC(=O)O
inactive: outcome [1] | outcome [2] | Potency [3] | outcome [4] | outcome [5] | Potency [6] | Potency [16] | Potency [8] | outcome [9] | max response [11] -1.78% | outcome [12] | Potency [13] | outcome [14] | outcome [15]

CC12CC3(O)OC(O1)C1(COC(=O)c4ccc(O)cc4)C3CC21OC1OC(CO)C(O)C(O)C1O (configuration not stated)
inactive: outcome [1] | outcome [2] | Potency [3] | outcome [4] | outcome [5] | Potency [6] | Potency [16] | Potency [7] | Potency [8] | outcome [9] | Potency [10] | max response [11] 4.47% | outcome [12] | Potency [13] | outcome [15]

COc1ccc(-c2coc3cc(O[C@@H]4O[C@H](CO)[C@@H](O)[C@H](O)[C@H]4O)ccc3c2=O)cc1
active: Potency [3] 11.2 µM
inactive: outcome [1] | outcome [2] | outcome [4] | outcome [5] | Potency [6] | Potency [16] | Potency [7] | Potency [8] | outcome [9] | Potency [10] | max response [11] 3.05% | outcome [12] | Potency [13] | outcome [15]

CC1=CC[C@H](C(C)C)C=C1
active: Potency [6] 35.5 µM | Potency [8] 39.8 µM
inactive: outcome [1] | outcome [2] | Potency [3] | outcome [4] | outcome [5] | Potency [16] | outcome [9] | Potency [10] | max response [11] 0.517% | outcome [12] | outcome [15]

CCCCCCCCCCCCCCCCCCCCCC(=O)O
inactive: outcome [1] | outcome [2] | Potency [3] | outcome [4] | outcome [5] | Potency [6] | Potency [16] | Potency [7] | Potency [8] | outcome [9] | Potency [10] | max response [11] 3.78% | outcome [12] | Potency [13] | outcome [15]
